# Test results published in PubChem BioAssay (EPA / NIEHS).
# Inconclusive results are not listed. Calls of active or inactive are those of the source. How the source made its calls, unless noted: active means hit-call score of the fitted dose curve at least 0.9, where 1 is the maximum; inconclusive means response in the unintended direction; inactive means score below 0.9.
# Tests used:
# [1] = target: Retinoic acid receptor RXR-alpha (Homo sapiens) (UniProt P19793); assay: ATG_RXRa_TRANS: Attagene TRANS-FACTORIAL HepG2 Assay for human Retinoid X Receptor alpha (RXRa) (AID 2283012)
# Outline: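 Read-out: fluorescent reporter-transcript fragments quantified by capillary electrophoresis after RT-PCR. Transiently transfected HepG2 cells carrying GAL4-UAS reporters and NR-GAL4 chimeras were exposed to chemical for 24 h; activity scored as increase over DMSO.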
# [2] = target: human Retinoid X Receptor beta (RXRb), RXRB (gene 6257) (UniProt P28702); assay: ATG_RXRb_TRANS: Attagene TRANS-FACTORIAL HepG2 Assay for human Retinoid X Receptor beta (RXRb) (AID 2283013)
# Outline: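 Read-out: reporter mRNA induction via RT-PCR plus capillary electrophoresis fluorescence, analysed as signal increase relative to DMSO. Cells were human HepG2, transiently transfected with GAL4-UAS reporter constructs and chimeric receptor-Gal4 fusions, dosed for 24 h.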
# [3] = target: human Thyroid Receptor alpha (THRa1), THRA (gene 7067) (UniProt P10827); assay: ATG_THRa1_TRANS: Attagene TRANS-FACTORIAL HepG2 Assay for human Thyroid Receptor alpha (THRa1) (AID 2283014)
# Outline: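 HepG2 cells transiently transfected with multiplexed GAL4-UAS reporter units for exogenous chimeric THRa1-Gal4; reporter mRNA measured 24 h after dosing by RT-PCR, 6-FAM labelling, HpaI digestion and capillary electrophoresis. Gain-of-signal fitted versus DMSO baseline.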
# [4] = read-out: E-selectin (Homo sapiens) (UniProt P16581); assay: BSK_3C_Eselectin: BioMAP Diversity Plus: 3C Assay for Eselectin Biomarker Activity (AID 2283015; active means hit-call score of the fitted dose curve at least 0.9, where 1 is the maximum; inactive means score below 0.9;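 further: cell surface E-selectin protein quantified by ELISA 24 h after dosing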); conditions: primary human endothelial cells (HUVEC); actives raise or lower the signal
# Outline: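 Primary human umbilical vein endothelial cells (3C system) were dosed with chemical and cell-surface E-selectin measured by ELISA 24 h later. Bidirectional curve fitting used DMSO as negative control and baseline.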
# [5] = read-out: Interleukin-1 alpha (IL1a), IL1A (gene 3552); assay: BSK_BE3C_IL1a: BioMAP Diversity Plus: BE3C Assay for Interleukin-1 alpha (IL1a) Biomarker Activity (AID 2283016; active means hit-call score of the fitted dose curve at least 0.9, where 1 is the maximum; inactive means score below 0.9); conditions: primary human bronchial epithelial cells; actives raise or lower the signal
# Outline: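 ELISA read-out of IL-1a from human lung bronchial epithelial primary cells, 24 h post-dose. Gain or loss of signal fitted relative to DMSO negative control.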
# [6] = read-out: Monocyte Chemoattractant Protein-1 (MCP1), CCL2 (gene 6347); assay: BSK_3C_MCP1: BioMAP Diversity Plus: 3C Assay for Monocyte Chemoattractant Protein-1 (MCP1) Biomarker Activity (AID 2283017; active means hit-call score of the fitted dose curve at least 0.9, where 1 is the maximum; inactive means score below 0.9); conditions: primary human endothelial cells (HUVEC); actives raise or lower the signal
# Outline: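 Primary human umbilical vein endothelial cells (3C system) were exposed to test chemical for 24 h, after which MCP-1 was quantified by ELISA. Activity was fitted bidirectionally against DMSO as negative control and baseline.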
# [7] = read-out: Monocyte Chemoattractant Protein-1 (MCP1), CCL2 (gene 6347); assay: BSK_4H_MCP1: BioMAP Diversity Plus: 4H Assay for Monocyte Chemoattractant Protein-1 (MCP1) Biomarker Activity (AID 2283018; active means hit-call score of the fitted dose curve at least 0.9, where 1 is the maximum; inactive means score below 0.9); conditions: primary human endothelial cells (HUVEC); actives raise or lower the signal
# Outline: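 HUVEC primary cells, 24 h post-dose, MCP-1 by ELISA. Gain or loss of signal fitted bidirectionally vs DMSO baseline. Cytotoxicity: SRB stain (0.1% after 10% TCA fixation), read 560 nm, parallel cultures.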
# [8] = read-out: Human Leukocyte Antigen - DR isotype (HLADR), HLA-DRA (gene 3122); assay: BSK_3C_HLADR: BioMAP Diversity Plus: 3C Assay for Human Leukocyte Antigen - DR isotype (HLADR) Biomarker Activity (AID 2283019; active means hit-call score of the fitted dose curve at least 0.9, where 1 is the maximum; inactive means score below 0.9); conditions: primary human endothelial cells (HUVEC); actives raise or lower the signal
# Outline: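 Primary human umbilical vein endothelial cells (3C system) were dosed with compound and cell-surface HLA-DR was quantified by ELISA at 24 h. Activity was fitted bidirectionally against DMSO as negative control and baseline.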
# [9] = read-out: Interleukin-8 (IL8), CXCL8 (gene 3576); assay: BSK_3C_IL8: BioMAP Diversity Plus: 3C Assay for Interleukin-8 (IL8) Biomarker Activity (AID 2283020; active means hit-call score of the fitted dose curve at least 0.9, where 1 is the maximum; inactive means score below 0.9); conditions: primary human endothelial cells (HUVEC); actives raise or lower the signal
# Outline: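 HUVEC, 3C stimulation; 24 h compound exposure; IL-8 read by ELISA; gain or loss of signal fitted relative to DMSO control.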
# [10] = read-out: Monokine induced gamma interferon (MIG), CXCL9 (gene 4283); assay: BSK_3C_MIG: BioMAP Diversity Plus: 3C Assay for Monokine induced gamma interferon (MIG) Biomarker Activity (AID 2283021; active means hit-call score of the fitted dose curve at least 0.9, where 1 is the maximum; inactive means score below 0.9); conditions: primary human endothelial cells (HUVEC); actives raise or lower the signal
# Outline: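 HUVEC, 3C system; 24 h chemical exposure; MIG by ELISA; bidirectional fit vs DMSO baseline.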
# Sequence of human Thyroid Receptor alpha (THRa1), THRA (gene 7067) (P10827 whole entry, looked up, the tested form may be a part): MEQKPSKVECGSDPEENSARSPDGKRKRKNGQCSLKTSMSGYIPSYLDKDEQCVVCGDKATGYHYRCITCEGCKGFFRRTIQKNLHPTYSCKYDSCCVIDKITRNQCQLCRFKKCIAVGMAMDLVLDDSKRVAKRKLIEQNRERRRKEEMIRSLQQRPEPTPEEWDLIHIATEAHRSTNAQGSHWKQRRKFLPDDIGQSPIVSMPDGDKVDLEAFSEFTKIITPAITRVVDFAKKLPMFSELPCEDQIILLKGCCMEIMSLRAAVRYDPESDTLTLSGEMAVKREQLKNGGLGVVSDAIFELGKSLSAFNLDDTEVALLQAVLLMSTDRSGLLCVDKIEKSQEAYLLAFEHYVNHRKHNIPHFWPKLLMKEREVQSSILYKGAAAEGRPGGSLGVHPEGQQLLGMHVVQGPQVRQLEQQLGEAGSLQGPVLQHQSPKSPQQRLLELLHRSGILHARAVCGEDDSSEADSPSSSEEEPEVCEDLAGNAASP
# Sequence of Retinoic acid receptor RXR-alpha (Homo sapiens) (P19793 whole entry, looked up, the tested form may be a part): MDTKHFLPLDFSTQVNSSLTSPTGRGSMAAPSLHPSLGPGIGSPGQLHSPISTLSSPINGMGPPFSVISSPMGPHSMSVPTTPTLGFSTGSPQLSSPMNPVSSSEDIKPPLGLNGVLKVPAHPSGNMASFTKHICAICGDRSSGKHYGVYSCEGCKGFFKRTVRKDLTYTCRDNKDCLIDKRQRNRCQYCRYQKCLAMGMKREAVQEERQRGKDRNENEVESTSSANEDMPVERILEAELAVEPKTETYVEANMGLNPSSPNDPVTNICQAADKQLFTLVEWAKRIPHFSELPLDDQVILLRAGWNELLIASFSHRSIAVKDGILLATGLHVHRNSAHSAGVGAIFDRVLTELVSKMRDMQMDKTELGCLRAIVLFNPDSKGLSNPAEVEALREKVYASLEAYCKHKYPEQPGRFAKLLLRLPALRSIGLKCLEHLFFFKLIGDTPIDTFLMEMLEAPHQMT
# Sequence of human Retinoid X Receptor beta (RXRb), RXRB (gene 6257) (P28702 whole entry, looked up, the tested form may be a part): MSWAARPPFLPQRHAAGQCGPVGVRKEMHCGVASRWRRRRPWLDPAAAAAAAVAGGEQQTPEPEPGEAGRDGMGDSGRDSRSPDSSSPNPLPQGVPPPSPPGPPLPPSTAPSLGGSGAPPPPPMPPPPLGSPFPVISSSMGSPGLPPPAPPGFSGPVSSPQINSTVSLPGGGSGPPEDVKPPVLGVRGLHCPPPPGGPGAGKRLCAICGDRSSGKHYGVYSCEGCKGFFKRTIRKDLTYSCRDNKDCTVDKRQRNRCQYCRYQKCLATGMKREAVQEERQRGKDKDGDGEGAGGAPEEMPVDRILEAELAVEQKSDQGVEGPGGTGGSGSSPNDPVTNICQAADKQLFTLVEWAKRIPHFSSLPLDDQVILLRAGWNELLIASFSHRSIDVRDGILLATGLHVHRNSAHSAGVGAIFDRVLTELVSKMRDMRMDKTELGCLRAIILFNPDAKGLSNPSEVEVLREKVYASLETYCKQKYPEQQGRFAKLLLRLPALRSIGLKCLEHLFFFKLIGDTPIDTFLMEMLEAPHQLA
# Sequence of E-selectin (Homo sapiens) (P16581 whole entry, looked up): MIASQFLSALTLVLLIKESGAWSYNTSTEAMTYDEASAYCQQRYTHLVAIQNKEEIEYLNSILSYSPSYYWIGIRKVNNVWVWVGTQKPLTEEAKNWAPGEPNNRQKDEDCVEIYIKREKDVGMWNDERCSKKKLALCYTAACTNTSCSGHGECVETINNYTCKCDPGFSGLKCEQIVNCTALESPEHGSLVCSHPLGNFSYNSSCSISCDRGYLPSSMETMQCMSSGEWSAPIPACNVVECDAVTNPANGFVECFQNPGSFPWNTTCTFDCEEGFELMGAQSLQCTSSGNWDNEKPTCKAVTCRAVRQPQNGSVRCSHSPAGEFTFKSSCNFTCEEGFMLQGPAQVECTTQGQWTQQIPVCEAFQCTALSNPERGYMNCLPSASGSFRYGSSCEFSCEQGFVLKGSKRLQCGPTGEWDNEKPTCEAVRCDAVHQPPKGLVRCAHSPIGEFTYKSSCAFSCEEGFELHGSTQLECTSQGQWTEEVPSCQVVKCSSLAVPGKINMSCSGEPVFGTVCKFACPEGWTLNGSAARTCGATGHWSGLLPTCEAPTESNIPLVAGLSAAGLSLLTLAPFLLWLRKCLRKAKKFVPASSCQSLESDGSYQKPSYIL
smiles,measurement,setting,value
O=C(Oc1ccccc1)c1ccc(O)cc1,outcome,[1],inactive
same,outcome,[2],inactive
same,outcome,[3],inactive
Clc1cccc(Cl)n1,outcome,[1],inactive
same,outcome,[2],inactive
same,outcome,[3],inactive
COC(=O)Cc1cccc2ccccc12,outcome,[1],inactive
same,AC50,[2],55.2 µM (active)
NNc1nc(-c2ccc(N)cc2)cs1,outcome,[1],inactive
same,outcome,[2],inactive
CC(C)=CCC[C@H](C)CC=O,outcome,[1],inactive
same,outcome,[2],inactive
same,outcome,[3],inactive
O=C(O)CCSCCC(=O)O,outcome,[1],inactive
same,outcome,[2],inactive
COc1ccc(Nc2ccccc2)c(C)c1,outcome,[1],inactive
same,AC50,[2],33.1 µM (active)
same,outcome,[3],inactive
C=CC(C)(C)O,outcome,[1],inactive
same,outcome,[2],inactive
COc1ccnc(CS(=O)c2nc3cc(OC(F)F)ccc3[nH]2)c1OC (stereo not given),outcome,[1],inactive
same,outcome,[2],inactive
COC(C)CCO (stereo not given),AC50,[1],53.7 µM (active)
same,AC50,[2],4.07 µM (active)
same,outcome,[3],inactive
CCCc1c(OCCCOc2ccc(OCC(=O)O)cc2)ccc(C(C)=O)c1O,outcome,[1],inactive
same,AC50,[2],8.03 µM (active)
same,outcome,[3],inactive
CCCCN,outcome,[1],inactive
same,outcome,[2],inactive
same,outcome,[3],inactive
C=C(C)[C@@H]1CCC2=CC(=O)C[C@@H](C)[C@]2(C)C1,outcome,[1],inactive
same,outcome,[2],inactive
CCCCCCOC(=O)CC,outcome,[1],inactive
same,outcome,[2],inactive
same,outcome,[3],inactive
C=C(C)C(=O)Nc1ccc(Cl)c(Cl)c1,outcome,[1],inactive
same,AC50,[2],41 µM (active)
same,outcome,[3],inactive
O=C1CCc2ccccc2O1,outcome,[1],inactive
same,outcome,[2],inactive
O=Cc1ccc(F)cc1,outcome,[1],inactive
same,outcome,[2],inactive
CC(C)(C)NC(N)=O,outcome,[1],inactive
same,outcome,[2],inactive
same,outcome,[3],inactive
CC(=O)O[C@]1(C(C)=O)CC[C@H]2[C@@H]3C[C@H](C)C4=CC(=O)CC[C@]4(C)[C@H]3CC[C@@]21C,AC50,[1],2.91 µM (active)
same,AC50,[2],2.34 µM (active)
same,outcome,[4],inactive
same,outcome,[5],inactive
same,outcome,[6],inactive
same,outcome,[7],inactive
same,AC50,[8],10 µM (active)
same,outcome,[9],inactive
same,outcome,[10],inactive
